Source: PubChem BioAssay
Active and inactive are the calls of the source.

What was measured:
[1] = system: Plasmodium falciparum Sir2 (PF13_0152, Sir2A); test: Plasmodium falciparum Sir2A binding compounds – biochemical, small-molecule microarray, 635 nm fluorescence, primary screen (AID 1098); details: fluorescence 635 nm, higher = more signal;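 note: score merges spot fluorescence intensity with its signal-to-noise ratio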
[2] = probe aDKK1 binding to arrayed compounds – biochemical, biotinylated probe, 635/667 nm fluorescence, primary screen (AID 1099); details: small-molecule microarray, higher = more signal;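 note: score merges 667nm spot fluorescence with signal to noise across triplicate slides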
[3] = probe aCHRDL2 binding to arrayed compounds – biochemical, biotinylated probe, 635/667 nm fluorescence, primary screen (AID 1100); details: small-molecule microarray, higher = more signal
[4] = change in splice reporter luminescence, either direction, cell-based, HEK293, spliceosome inhibition project, primary screen (AID 1101); details: HEK293 splicing luciferase reporter, 24 h, higher = more signal, called active from +8 up or from −8 down;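 note: HEK293 cells carrying a splicing-competent luciferase reporter gene; test concentration not given here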
[5] = target: Fibroblast growth factor 10 (Homo sapiens) (UniProt O15520); test: compounds binding fibroblast growth factor 10 – biochemical, small-molecule microarray, 635 nm fluorescence, primary screen (AID 1102); details: FGF10 binding, fluorescence 635 nm, higher = more signal
[6] = system: glycogen synthase kinase-3 (GSK3A per assay name; protocol says GSK3B); test: compounds binding glycogen synthase kinase-3 – biochemical, small-molecule microarray, 635 nm fluorescence, GSK3A, primary screen (AID 1103); details: fluorescence 635 nm, higher = more signal; note: the record names both GSK3A and GSK3B
[7] = target: Epidermal growth factor receptor (Homo sapiens) (UniProt P00533); test: compounds binding epidermal growth factor receptor – biochemical, small-molecule microarray, 635 nm fluorescence, primary screen (AID 1104); details: EGFR binding, higher = more signal;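 note: score merges 667 nm emission intensity with spot signal to noise over triplicate slides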
[8] = target: Follistatin-related protein 3 (Homo sapiens) (UniProt O95633); test: compounds binding follistatin-related protein 3 – biochemical, small-molecule microarray, 635 nm fluorescence, primary screen (AID 1105); details: FSTL3 binding, higher = more signal;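 note: score merges emission near 667 nm and signal to noise per printed spot across three slides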
[9] = target: Dickkopf-related protein 1 (Homo sapiens) (UniProt O94907); test: small molecules binding DKK1 protein – biochemical, small-molecule microarray, 635 nm fluorescence scan, primary screen (AID 1106); details: higher = more signal;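 note: score merges emission near 667 nm with signal to noise over three replicate slides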
[10] = system: Inhibin beta A chain (activin A); test: small molecules binding activin A – biochemical, small-molecule microarray, 635 nm fluorescence scan, primary screen (AID 1107); details: INHBA, higher = more signal;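 note: mouse activin A protein probed at 4.33 µg/mL on printed slides; score merges bound-protein fluorescence near 667 nm with spot signal-to-noise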
[11] = system: Human papillomavirus type 1a protein E7 (residues 44-93); test: small molecules binding HPV E7 44-93 – biochemical, small-molecule microarray, residues 44-93, 635 nm fluorescence, primary screen (AID 1108); details: fluorescence 635 nm, higher = more signal;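 note: E7 fragment applied at 1 µg/mL in TBST for 1 h at 4 C; score combines spot fluorescence with its signal to noise ratio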
[12] = hepatitis C replication reporter changes, two-sided – Huh7 cells, luciferase reporter, HCV replication inhibitor project, primary screen (AID 1109); details: Huh7 HCV replicon luciferase reporter, 48 h; higher = more signal;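 note: huh7 hepatoma cells harbouring a luciferase neomycin HCV replicon reporter; luciferase luminescence as measure of HCV replicon replication; test concentration not given here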
[13] = target: Left-right determination factor 2 (Homo sapiens) (UniProt O00292); test: small molecules binding LEFTY2 protein – biochemical, small-molecule microarray, 635 nm fluorescence scan, primary screen (AID 1110); details: higher = more signal
[14] = target: Calmodulin-1 (Homo sapiens) (UniProt P0DP23); test: small molecules binding calmodulin-1 with EGTA – biochemical, small-molecule microarray, Cy5-labelled CALM1, profiling panel (AID 1111); details: Cy5-CALM1 binding fluorescence, higher = more signal;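 note: labelled calmodulin applied in Tris saline Tween buffer holding calcium plus EGTA and DTT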
[15] = target: Calmodulin-1 (Homo sapiens) (UniProt P0DP23); test: small molecules binding Ca-loaded calmodulin-1 – biochemical, small-molecule microarray, Cy5-labelled CALM1, plus calcium, artefact control for SMM control-protein annotation, profiling panel (AID 1112); details: Cy5-CALM1 binding fluorescence, higher = more signal;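 note: score merges spot fluorescence with signal to noise from triplicate slides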
[16] = probe aWnt5a binding to arrayed compounds – biochemical, biotinylated probe, 635/667 nm fluorescence, primary screen (AID 1113); details: small-molecule microarray, higher = more signal;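 note: score merges 667 nm fluorescence intensity with signal-to-noise per printed feature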
[17] = probe aShh binding to arrayed compounds – biochemical, biotinylated probe, 635/667 nm fluorescence, primary screen (AID 1114); details: small-molecule microarray, higher = more signal;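 note: probe is biotin-labelled aShh protein from a stem cell growth factor screen; measures binding of labelled protein to compounds printed on the slide; score merges feature fluorescence at 667 nm with signal-to-noise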
[18] = probe aNog binding to arrayed compounds – biochemical, biotinylated probe, 635/667 nm fluorescence, primary screen (AID 1115); details: small-molecule microarray, higher = more signal;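 note: probe is biotinylated aNog protein used at 0.15 µg/mL for 1 h at 4 C; z-score combines 667 nm fluorescence of each spot with its signal to noise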
[19] = target: Torsin-1A-interacting protein 1 (Homo sapiens) (UniProt Q5JTV8); test: compound microarray binding of lysate hLAP1 – cell lysate, small-molecule microarray, COS7 lysate, 635/667 nm fluorescence, primary screen (AID 1116); details: 635 nm fluorescence, higher = more signal
[20] = target: Alpha-bungarotoxin (Bungarus multicinctus) (UniProt P60615); test: compounds binding labelled alpha-BTX control protein – biochemical, small-molecule microarray, Alexa647 label, 635/667 nm fluorescence, artefact control for SMM control protein annotation, profiling panel (AID 1117); details: alpha-BTX-A647 binding fluorescence, higher = more signal
Alpha-bungarotoxin (Bungarus multicinctus), sequence (P60615 whole entry, looked up): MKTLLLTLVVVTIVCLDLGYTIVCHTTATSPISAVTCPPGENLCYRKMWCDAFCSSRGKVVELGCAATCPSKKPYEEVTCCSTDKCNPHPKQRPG

Fibroblast growth factor 10 (Homo sapiens), sequence (O15520 whole entry, looked up): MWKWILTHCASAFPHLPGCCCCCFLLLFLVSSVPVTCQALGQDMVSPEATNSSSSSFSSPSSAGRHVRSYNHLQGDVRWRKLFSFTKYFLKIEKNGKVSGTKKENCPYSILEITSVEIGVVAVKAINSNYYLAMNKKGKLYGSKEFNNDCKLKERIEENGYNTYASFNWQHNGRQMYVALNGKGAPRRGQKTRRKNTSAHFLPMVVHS
Dickkopf-related protein 1 (Homo sapiens), sequence (O94907 whole entry, looked up): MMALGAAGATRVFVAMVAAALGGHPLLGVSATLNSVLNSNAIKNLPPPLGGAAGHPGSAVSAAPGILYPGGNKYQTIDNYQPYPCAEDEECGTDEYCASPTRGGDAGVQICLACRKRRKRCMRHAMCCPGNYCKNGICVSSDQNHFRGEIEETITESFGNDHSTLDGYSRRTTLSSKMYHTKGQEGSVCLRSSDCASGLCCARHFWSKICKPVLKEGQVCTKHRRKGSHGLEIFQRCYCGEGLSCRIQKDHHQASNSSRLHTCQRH
Torsin-1A-interacting protein 1 (Homo sapiens), sequence (Q5JTV8 whole entry, looked up): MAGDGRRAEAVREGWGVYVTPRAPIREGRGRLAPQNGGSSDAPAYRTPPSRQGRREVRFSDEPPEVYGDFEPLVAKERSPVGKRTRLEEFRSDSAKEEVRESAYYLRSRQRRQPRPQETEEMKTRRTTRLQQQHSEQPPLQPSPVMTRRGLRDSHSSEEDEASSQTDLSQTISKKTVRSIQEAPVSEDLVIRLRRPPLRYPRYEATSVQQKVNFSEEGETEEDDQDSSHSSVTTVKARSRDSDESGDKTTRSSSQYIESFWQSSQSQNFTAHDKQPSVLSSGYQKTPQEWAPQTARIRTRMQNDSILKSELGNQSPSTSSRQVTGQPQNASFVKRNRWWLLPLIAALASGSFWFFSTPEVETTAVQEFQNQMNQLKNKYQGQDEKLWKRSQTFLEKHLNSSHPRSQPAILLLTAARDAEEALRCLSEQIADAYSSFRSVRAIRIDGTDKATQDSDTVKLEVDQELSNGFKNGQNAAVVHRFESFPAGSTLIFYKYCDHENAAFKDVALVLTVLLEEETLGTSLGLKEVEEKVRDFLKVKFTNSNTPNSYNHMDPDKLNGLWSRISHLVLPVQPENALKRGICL
Left-right determination factor 2 (Homo sapiens), sequence (O00292 whole entry, looked up): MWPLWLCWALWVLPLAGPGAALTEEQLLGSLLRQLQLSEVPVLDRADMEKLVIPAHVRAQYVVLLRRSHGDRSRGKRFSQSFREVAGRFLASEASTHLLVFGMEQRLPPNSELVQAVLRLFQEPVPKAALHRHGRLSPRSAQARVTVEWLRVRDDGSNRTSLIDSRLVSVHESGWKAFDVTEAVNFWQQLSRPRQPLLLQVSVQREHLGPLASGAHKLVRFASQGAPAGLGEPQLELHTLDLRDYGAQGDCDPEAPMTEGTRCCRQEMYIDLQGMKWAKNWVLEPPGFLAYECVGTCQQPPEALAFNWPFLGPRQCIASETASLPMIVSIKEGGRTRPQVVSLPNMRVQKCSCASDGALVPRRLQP
Epidermal growth factor receptor (Homo sapiens), sequence (P00533 whole entry, looked up): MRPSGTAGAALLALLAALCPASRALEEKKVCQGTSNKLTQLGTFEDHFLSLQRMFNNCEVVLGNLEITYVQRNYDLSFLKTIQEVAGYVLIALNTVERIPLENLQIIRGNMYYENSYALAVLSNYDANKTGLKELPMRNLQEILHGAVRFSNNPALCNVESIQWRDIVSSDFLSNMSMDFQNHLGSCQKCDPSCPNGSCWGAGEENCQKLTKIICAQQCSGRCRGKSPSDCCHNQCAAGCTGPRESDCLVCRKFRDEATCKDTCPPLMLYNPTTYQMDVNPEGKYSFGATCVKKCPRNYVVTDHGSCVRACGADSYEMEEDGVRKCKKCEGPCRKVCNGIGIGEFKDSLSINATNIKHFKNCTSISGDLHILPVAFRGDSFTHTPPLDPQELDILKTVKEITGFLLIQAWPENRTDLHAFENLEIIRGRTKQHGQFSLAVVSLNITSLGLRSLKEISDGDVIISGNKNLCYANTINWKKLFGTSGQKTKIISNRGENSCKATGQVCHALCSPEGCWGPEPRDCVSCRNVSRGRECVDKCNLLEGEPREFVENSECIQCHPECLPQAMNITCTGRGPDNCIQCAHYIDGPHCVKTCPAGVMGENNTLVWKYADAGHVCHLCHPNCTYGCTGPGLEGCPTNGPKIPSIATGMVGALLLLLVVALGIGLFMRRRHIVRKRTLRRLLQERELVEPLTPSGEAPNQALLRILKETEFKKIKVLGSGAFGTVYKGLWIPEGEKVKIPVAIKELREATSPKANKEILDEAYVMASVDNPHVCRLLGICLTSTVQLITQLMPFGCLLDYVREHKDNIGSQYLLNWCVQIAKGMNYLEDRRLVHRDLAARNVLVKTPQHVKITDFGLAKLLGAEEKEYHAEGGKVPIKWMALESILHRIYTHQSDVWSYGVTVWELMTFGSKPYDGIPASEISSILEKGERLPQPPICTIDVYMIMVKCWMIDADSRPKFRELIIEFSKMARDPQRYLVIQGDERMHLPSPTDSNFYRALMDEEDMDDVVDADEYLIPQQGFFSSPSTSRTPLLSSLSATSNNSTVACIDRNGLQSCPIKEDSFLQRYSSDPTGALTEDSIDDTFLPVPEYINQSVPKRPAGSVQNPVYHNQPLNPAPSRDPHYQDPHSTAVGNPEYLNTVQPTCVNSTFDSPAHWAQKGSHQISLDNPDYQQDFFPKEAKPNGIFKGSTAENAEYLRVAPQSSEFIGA
Follistatin-related protein 3 (Homo sapiens), sequence (O95633 whole entry, looked up): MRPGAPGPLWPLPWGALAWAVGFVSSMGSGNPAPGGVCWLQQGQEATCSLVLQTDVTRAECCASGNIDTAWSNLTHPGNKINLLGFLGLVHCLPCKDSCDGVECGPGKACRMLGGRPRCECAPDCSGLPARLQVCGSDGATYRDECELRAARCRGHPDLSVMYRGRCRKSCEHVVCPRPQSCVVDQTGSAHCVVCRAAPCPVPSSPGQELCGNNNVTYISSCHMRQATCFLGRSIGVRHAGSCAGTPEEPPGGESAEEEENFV

Row | Structure (SMILES) | composite z-score [1] | composite z-score [2] | composite z-score [3] | z-score [4] | composite z-score [5] | composite z-score [6] | composite z-score [7] | composite z-score [8] | composite z-score [9] | composite z-score [10] | composite z-score [11] | z-score [12] | composite z-score [13] | composite z-score [14] | composite z-score [15] | composite z-score [16] | composite z-score [17] | composite z-score [18] | composite z-score [19] | composite z-score [20]
1 | C=CC[C@H](OC(=O)Nc1ccc(SC)cc1)c1ccc(OCCO)cc1 | 0.392 | -0.164 | 0.799 | -1.69 (inactive) | -0.163 | -0.989 | -0.634 | -0.0191 | -0.472 | 0.138 | -0.833 | 1.34 | -0.952 | -0.316 | 0.461 | -0.0994 | 0.0188 | 1.48 | -0.286 | 0.191
2 | COc1ccc([Si](C)(C)[C@@H]2[C@@H](CCn3cc([C@H](O)c4ccccc4)nn3)O[C@]3(C(=O)N(c4ccccc4)c4ccccc43)[C@H]2C)cc1 | 0.548 | -0.016 | -0.142 | -1.18 (inactive) | 0.23 | -0.15 | -0.302 | 0.115 | 0.181 | 0.372 | -0.0404 | -3.76 | -0.184 | 0.052 | -0.336 | -0.096 | 0.413 | 0.383 | 0.0664 | 0.351
3 | Cc1c(NC(=O)/C(C#N)=C/c2ccccc2Cl)c(=O)n(-c2ccccc2)n1C | 0.633 | -0.258 | -0.0592 | -0.378 (inactive) | 0.185 | -0.046 | 0.139 | 0.361 | 0.491 | 0.395 | -0.11 | 0.614 | 0.453 | 1.01 | -0.154 | -0.0377 | -0.588 | -0.226 | 0.858 | 0.42
4 | CCOC(=O)C[C@H]1[C@H](OC(=O)c2cc3ccccc3oc2=O)[C@@H](NC(=O)c2ccc3ccccc3c2)c2cc(OCCCO)ccc2N1C(=O)Cc1ccc(OC)cc1 | 0.571 | -0.0385 | -0.0886 | -0.239 (inactive) | 0.576 | 0.162 | 0.34 | 1.18 | 0.427 | 0.237 | 1.16 | -1.6 | 0.763 | 0.31 | -0.239 | -0.0648 | 0.0588 | -0.0047 | 0.546 | 0.259
5 | COc1ccc(C(=O)Nc2cccc(CN3C(=O)[C@]4(O[C@H](CCn5cc([C@H](O)c6ccccc6)nn5)[C@@H]([Si](C)(C)c5ccc(OC)cc5)[C@@H]4C)c4ccccc43)c2)cc1 | 0.758 | 0.224 | 0.265 | -2.49 (inactive) | 0.26 | -0.266 | -0.339 | 0.31 | -0.132 | 1.41 | 1.38 | -5.19 | 0.126 | -0.0002 | -0.614 | -0.13 | -0.0793 | 0.189 | 0.361 | 1.09
6 | C=CCNC(=O)[C@@H]1[C@H]2C(=O)O[C@H](c3ccccc3)[C@H](c3ccccc3)N2[C@H](c2ccc(O)cc2)[C@@]12C(=O)Nc1ccc(C#CCC(C(=O)OC)C(=O)OC)cc12 | 0.445 | 0.0989 | 0.181 | 0.246 (inactive) | 0.242 | 0.958 | -0.0617 | 0.544 | 0.317 | 0.595 | 1.31 | -2.11 | -0.0742 | -0.0406 | 0.0221 | -0.147 | -0.2 | 0.187 | 0.411 | 0.388
7 | Cc1ccc(S[C@]2(C(=O)NCC(C)C)CC(=O)N(C3Cc4ccccc4C3)[C@@H]2c2ccc(CO)cc2I)cc1 | 1.35 | -0.126 | -0.0156 | -0.968 (inactive) | -0.767 | -0.61 | -0.821 | 0.594 | -1.02 | 0.847 | -0.117 | -1.33 | -1.2 | -0.257 | 0.27 | -0.125 | -0.368 | 0.0862 | 0.273 | -0.324
8 | Cc1cccc([C@H]2C[C@H]3C(I)=C[C@@H]2C(=O)[C@]32CO2)c1 | -0.636 | -0.251 | 0.154 | -1.48 (inactive) | 0.575 | -0.499 | -0.0512 | 0.445 | 0.125 | 1.03 | -0.998 | -1.94 | 0.0047 | -0.542 | -0.271 | -0.141 | -0.345 | -0.0381 | -0.0258 | 0.132
